Reference: PubChem BioAssay AID2314 (National Center for Advancing Translational Sciences (NCATS), 2010)
The campaign covered roughly 300,000 compounds. About 37,000 (12%) were called active. Cut-off read from the data, not from the text of the source: active = max response mostly above about 13% (no sharp cut-off); inactive = mostly below about 14%. The full list was thinned out, with actives kept by preference.

Test: Cycloheximide Counterscreen for Small Molecule Inhibitors of Shiga Toxin; note: read at 38.3 µM for the half of the compounds with a filed dose; 0% is about no effect
Conditions: cell reporter, cycloheximide protein synthesis inhibition counterscreen; hits give high values

| SMILES | max response |
| --- | --- |
| COc1cc(OC)cc(C(=O)NCCSCc2ccc(Cl)cc2)c1 | 11.2% (inactive) |
| Clc1ccc(Nc2nc(-c3cccs3)cs2)nc1 | 37.5% (active) |
| CCOc1cc(NC(=S)NCCCOC)c(OCC)cc1NC(=O)c1ccco1 | 2.79% (inactive) |
| CC1CC2=C(CC1/C=N/NC(N)=S)C(C)(C)CCC2 (centres undefined) | -1.08% (inactive) |
| C/C(=N\Nc1ccc(S(N)(=O)=O)cc1[N+](=O)[O-])c1cccs1 | -5.09% (inactive) |
| CC(=O)CC(c1ccccc1)C1C(=O)Oc2ccccc2C1=O (centres undefined) | -3.15% (inactive) |
| COc1ccc(CCN(C)C(=O)C23CC4CC(CC(Cl)(C4)C2)C3)cc1OC | 6.24% (inactive) |
| CSc1ncccc1C(=O)OCC(=O)N1CCOCC1 | -5.04% (inactive) |
| O=C(Cc1cccs1)N(CC1CCCO1)C1(C(=O)NC2CCCCC2)CCCCC1 (centres undefined) | -1.59% (inactive) |
| CCc1nnc(NC(=O)c2nc3nccc(C)n3n2)s1 | -2.71% (inactive) |
| O=C(CN1CCOC1=O)N1CCCC(Nc2ccc(F)c(F)c2)C1 (centres undefined) | 23.5% (active) |
| O=C(/C=C\c1cn(-c2ccccc2)nc1-c1cccs1)N1CCOCC1 | 17.5% (active) |
| N#CCOc1ccc(C2=NO[C@@H]3[C@@H]4C[C@@H]([C@H]5C(=O)N(c6ccc7c(c6)OCO7)C(=O)[C@@H]45)[C@H]23)cc1 | -3.49% (inactive) |
| COc1ccc(C2C3=C(CCCC3=O)N(CC(=O)O)C3=C2C(=O)CCC3)cc1 | -0.955% (inactive) |
| COc1cc(/C=N/NC(=O)Nc2ccccc2)ccc1OCCOc1ccccc1C | -1.6% (inactive) |
| O=c1cc(-c2ccccc2)[nH]c2cc(F)ccc12 | -3.07% (inactive) |
| COc1ccc(-c2onc(C)c2-c2ccc3c(c2)OCCO3)c(O)c1 | -1.9% (inactive) |
| COC(=O)c1ccc2c(=O)n(CCN3CCOCC3)c(SCC(=O)Nc3cccc(OC)c3)nc2c1 | -1.03% (inactive) |
| CCCOc1ccc(N/C=C/C(=O)C(C)(C)C)cc1 | 33% (active) |
| O=C(NCc1ccccc1)C(c1cccnc1)N(C(=O)c1csnn1)c1ccc(F)cc1 (centres undefined) | -4.58% (inactive) |
| O=C(CSc1n[nH]c(=O)n1-c1ccccc1)Nc1ccccc1C(F)(F)F | -2.47% (inactive) |
| O=C(Cn1nc(C(=O)O)c2ccccc2c1=O)Nc1ccc(F)cc1 | 5.62% (inactive) |
| Cc1n[nH]c(=O)c2c1nnn2Cc1ccc(F)cc1 | -2.69% (inactive) |
| CC(=O)c1sc2nc(SCC(=O)N3CCCCC3)[nH]c(=O)c2c1C | -3.21% (inactive) |

| SMILES | max response |
| --- | --- |
| [2H]C(CCOS(N)(=O)=O)c1ccccc1 (centres undefined) | -0.0595% (inactive) |
| COc1ccc(Cn2c(-c3ccc(Cl)cc3)c[n+]3ccccc23)cc1 | 50.5% (active) |
| Oc1[nH]c2ccc(Br)cc2c1N=Nc1nn[nH]n1 | 1.76% (inactive) |
| CC(OC(=O)c1ccc2noc(-c3ccccc3)c2c1)C(N)=O (centres undefined) | 2.78% (inactive) |
| CC(=O)N1CCN(C(=O)C2(NC(=O)Nc3ccc(C)cc3)CCCCC2)CC1 | 6.9% (inactive) |
| O=C(O)CCCC(=O)Nc1ccc(Oc2cccc(C(F)(F)F)c2)nc1 | 5.78% (inactive) |
| Cc1ccc(NC(=O)C(CC(=O)O)C2CCCO2)c(C)c1 (centres undefined) | -2.11% (inactive) |
| CCSc1nsc(NC(=O)Nc2cccc(C(C)=O)c2)n1 | 47.8% (active) |
| O=S(=O)(c1ccc(Cl)cc1)c1nc(-c2ccccc2F)oc1NCCN1CCOCC1 | 0.972% (inactive) |
| O=c1c2cc(Br)ccc2nc(-c2cccc(Cl)c2)n1O | -6.07% (inactive) |
| Cc1ccccc1C(=O)NC(=S)Nc1ccc(N2CCN(C(=O)c3ccccc3)CC2)cc1 | -3.14% (inactive) |
| CC(C)N(Cc1ccccc1)C(=O)COC(=O)c1cnccn1 | -3.2% (inactive) |
| O=C(NCCS(=O)(=O)c1ccc(Br)cc1)c1ccccc1Cl | -3.1% (inactive) |
| CC1(C)C2CCC1(C)C(OC(=O)c1ccc(O)cc1)C2 (centres undefined) | -2.8% (inactive) |
| CC(C)c1ccccc1OCC(O)CN(CC(O)COc1cccc2ccccc12)C(C)C (centres undefined) | -5.17% (inactive) |
| CC(C)(C)C(=O)/C(C#N)=C/c1ccc(O)cc1 | 8.63% (inactive) |
| CCn1c(SCCC(C)C)nnc1-c1c[nH]c2ccccc12 | -5.75% (inactive) |
| COc1ccc(Nc2ncnc3ccc(Br)cc23)c(OC)c1 | 26.7% (active) |
| COc1ccc(N(CC(=O)Nc2ccc(F)c(F)c2)S(=O)(=O)c2c(C)[nH]c(=O)[nH]c2=O)cc1 | -1.45% (inactive) |
| Cc1nnc(NC(=O)Nc2ccc(Cl)c(Cl)c2)s1 | -2.3% (inactive) |
| Cc1ccc(Cl)cc1NC(=O)CN1CCN(S(=O)(=O)N2CCOCC2)CC1 | -6.26% (inactive) |
| Cc1cc(-c2nc(C)c(-c3nnc(SCC(=O)Nc4ccccc4)n3C)s2)no1 | -3.06% (inactive) |
| CCN(CC)CCCNC(=S)N(CCO)Cc1cc2cc3c(cc2[nH]c1=O)OCO3 | -1.33% (inactive) |
| O=c1c(-c2ccccc2Cl)c[nH]n1-c1ccccc1 | 8.14% (inactive) |

| SMILES | max response |
| --- | --- |
| O=C(Cc1ccc(Cl)cc1)NC(=S)Nc1ccccc1O | 0.61% (inactive) |
| O=C(Oc1ccc(C(=S)N2CCOCC2)cc1)c1ccc(F)cc1 | -3.82% (inactive) |
| COc1ccccc1CN1CCCC(N2CCN(c3ccc(F)cc3)CC2)C1 (centres undefined) | 0.35% (inactive) |
| Cc1ccc(NC(=S)NCCc2ccc(Cl)cc2)c(C)c1 | 13.7% (active) |
| COc1ccc(OCC(=O)NCCS(=O)(=O)N2CCN(c3ccc(F)cc3)CC2)cc1 | 13.1% (inactive) |
| COC(=O)c1ccc(N2CCOCC2)c(NC(=O)c2ccc(Br)o2)c1 | -2.23% (inactive) |
| Cc1ccccc1/C=C\c1nc(O)c([N+](=O)[O-])c(=O)[nH]1 | -5.68% (inactive) |
| CCC(C)Sc1nc2c(cnn2-c2ccc(F)cc2)c(=O)[nH]1 (centres undefined) | 3.85% (inactive) |
| Cc1ccc(C(=O)N/C(=C/c2cccs2)C(=O)NCC2CCCO2)cc1 (centres undefined) | -3.91% (inactive) |
| COc1ccccc1N1CCN(C(=O)CSc2nnc(-c3ccoc3C)o2)CC1 | -1.64% (inactive) |
| O=c1c2c(nc3n1CCCCC3)sc1c(O)cccc12 | 12.7% (inactive) |
| O=C(Nc1nc2ccccc2s1)c1ccc2c(c1)OCO2 | 16.2% (active) |
| O=C(CSc1nc2ccccc2[nH]1)c1cccs1 | 47.2% (active) |
| COc1ccc(C2NC(=O)C(=O)/C2=C(\O)c2ccc(Cl)cc2)cc1OC (centres undefined) | -4.04% (inactive) |
| O=C(Cc1cccc2ccccc12)Nc1ccc2oc(-c3ccccc3)nc2c1 | 51.7% (active) |
| Cc1nc2nc(SCC(=O)c3ccccc3)[nH]c2cc1Br | 1.25% (inactive) |
| COc1ccc2nc(C)cc(Nc3cccc(C(=O)O)c3)c2c1 | -4.02% (inactive) |
| C=CCNc1ncnc2ccc(Br)cc12 | -5.1% (inactive) |
| O=C(CN(Cc1ccc(Br)cc1)S(=O)(=O)c1ccccc1)NCc1ccncc1 | -2.43% (inactive) |
| CN1CCN(C(=O)c2ccccc2NC(=O)COc2ccccc2Cl)CC1 | 16.7% (inactive) |
| CN(c1ccc2nc3ccccc3c(=O)n2n1)C1CCCCC1 | -12.8% (inactive) |
| O=C(Nc1cccc([N+](=O)[O-])c1)N1CCc2ccccc2C1 | 51.1% (active) |
| C=CCNc1nc(Nc2ccc(Cl)cc2)nc(OC)n1 | 35.6% (active) |
| C=CCn1c(CSc2nc3ccccc3s2)nnc1SCC(=O)NCc1ccco1 | 0.347% (inactive) |

| SMILES | max response |
| --- | --- |
| Cc1ccc(S(=O)(=O)N(CCCN(C)C)Cc2ccc3c(c2)OCO3)cc1 | 1.74% (inactive) |
| O=C(/C=C/Nc1ccc(S(=O)(=O)Nc2cnc3ccccc3n2)cc1)c1cccnc1 | 19.6% (active) |
| Brc1ccc(C2CC(c3ccccc3)=Nc3ccccc3N2)cc1 (centres undefined) | 43.8% (active) |
| COc1ccccc1-c1cc(C(=O)NCCCn2ccnc2)no1 | -1.18% (inactive) |
| O=C1COc2ccc(NC(=O)N3CCN(c4ccc(F)cc4)CC3)cc2N1 | -3.27% (inactive) |
| Cc1ccc(S(=O)(=O)Nc2ccc3ncccc3c2)cc1 | -2.27% (inactive) |
| CCOc1ccc(NC(=O)C(C)N2C(=O)c3ccccc3C2=O)cc1 (centres undefined) | -2.64% (inactive) |
| COc1ccc(NC(=O)/C(Cl)=C(/Cl)S(=O)Cc2ccc(C)cc2)cn1 (centres undefined) | -12.1% (inactive) |
| CC1(C)CCSC(/C=C/c2ccccc2)=N1 | 32.8% (active) |
| Oc1ccc(Cl)cc1/C=N/c1nc2ccccc2[nH]1 | 23.3% (inactive) |
| CCN1CCN(C(=O)CN(C)S(=O)(=O)c2ccc(OC)cc2)CC1 | 4.5% (inactive) |
| CC1=NN(/C(=N\c2nnc(C)s2)Nc2ccccc2)[C@H](c2ccc(C)cc2)S1 | -0.911% (inactive) |
| CCCN(CCC)c1ccc(C(O)c2nnc(-c3ccccc3)o2)cc1 (centres undefined) | 26.9% (inactive) |
| Cc1ccc(OCC(=O)c2cc(C)n(Cc3ccco3)c2C)c([N+](=O)[O-])n1 | 43.4% (active) |
| Cc1ccc(S(=O)(=O)Nc2nc3ccccc3s2)cc1[N+](=O)[O-] | -1.91% (inactive) |
| O=C1CCCCC1C(=O)c1ccccc1 (centres undefined) | 12.6% (inactive) |
| CN1CCC(CN)(N2CCN(c3ccccc3)CC2)CC1 | -3.21% (inactive) |
| Cc1cc(CNC(=O)c2cccc([N+](=O)[O-])c2)c2ccccc2n1 | 18.3% (inactive) |
| O=C(CSc1ccc(-c2cccs2)nn1)Nc1ccccc1F | 16.1% (inactive) |
| COc1ccc(S(=O)(=O)Nc2ccc3oc(C)c(C(C)=O)c3c2)cc1 | -0.324% (inactive) |
| O=C(c1cc2cc(Br)cc(Br)c2oc1=O)N1CCOCC1 | 0.493% (inactive) |
| CCOC(=O)/C(C#N)=C\c1c(C)cc(C)c(COC(C)=O)c1C | 0.938% (inactive) |
